# Results as given in article PMC7862700, “An all-to-all approach to the identification of sequence-specific readers for epigenetic DNA modifications on cytosine”.
# Tests used:
# Experiment in all cases: DAPPL (digital affinity profiling via proximity ligation, sequencing); 10 mM Tris-HCl pH 7.5, 50 mM NaCl, 1 mM DTT, 4% glycerol, room temperature, 30 min; GST-TFs on glutathione beads, 16-mer random dsDNA library, 0.1% formaldehyde crosslink after washing; high values mean tight binding
# Settings in all cases: protein: recombinant; tags: N-terminal GST; dsDNA, one strand shown
# ELK1 = biological target: T1, ELK1 (Homo sapiens, UniProt P19419 1-428)
# T1 sequence: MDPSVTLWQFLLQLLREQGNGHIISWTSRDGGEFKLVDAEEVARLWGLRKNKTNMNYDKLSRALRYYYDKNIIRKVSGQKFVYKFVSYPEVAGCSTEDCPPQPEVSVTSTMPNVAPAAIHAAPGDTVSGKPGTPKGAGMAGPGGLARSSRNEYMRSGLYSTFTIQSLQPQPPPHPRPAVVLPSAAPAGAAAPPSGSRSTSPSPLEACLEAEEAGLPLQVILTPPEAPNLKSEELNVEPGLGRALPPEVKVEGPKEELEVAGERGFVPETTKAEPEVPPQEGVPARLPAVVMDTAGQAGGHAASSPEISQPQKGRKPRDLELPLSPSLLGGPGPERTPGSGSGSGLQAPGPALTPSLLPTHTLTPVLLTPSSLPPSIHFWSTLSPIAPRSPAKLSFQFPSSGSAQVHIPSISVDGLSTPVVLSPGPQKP
# Outline: (§1)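 Human transcription factors were made in yeast as GST fusions, captured on glutathione beads and barcoded with DNA. With a tag-only sample included, the pool was incubated with 200 nmole of a random double-stranded 16-mer DNA library in Tris/NaCl/DTT/glycerol buffer at room temperature for 30 min, then crosslinked with 0.1% formaldehyde after washing, ligated by proximity, amplified and sequenced. For binding signal, each hexamer's read frequency for a factor is divided by its frequency for the tag-only sample.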
# GABPA = biological target: T2, GABPA (Homo sapiens, UniProt Q06546 1-454)
# T2 sequence: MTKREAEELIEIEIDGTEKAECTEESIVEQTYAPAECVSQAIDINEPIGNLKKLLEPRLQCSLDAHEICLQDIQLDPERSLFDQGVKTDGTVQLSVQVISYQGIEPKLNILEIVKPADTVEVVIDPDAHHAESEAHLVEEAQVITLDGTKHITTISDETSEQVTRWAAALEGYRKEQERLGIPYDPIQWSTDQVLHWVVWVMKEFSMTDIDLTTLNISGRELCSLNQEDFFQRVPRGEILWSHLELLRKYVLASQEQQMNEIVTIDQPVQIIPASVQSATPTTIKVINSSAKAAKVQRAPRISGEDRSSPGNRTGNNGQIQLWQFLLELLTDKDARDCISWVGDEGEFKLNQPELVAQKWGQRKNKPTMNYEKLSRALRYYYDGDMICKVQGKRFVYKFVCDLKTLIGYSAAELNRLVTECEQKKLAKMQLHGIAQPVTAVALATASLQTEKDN
# Outline: as §1
# ERG = biological target: T3, ERG (Homo sapiens, UniProt P11308 1-479)
# T3 sequence: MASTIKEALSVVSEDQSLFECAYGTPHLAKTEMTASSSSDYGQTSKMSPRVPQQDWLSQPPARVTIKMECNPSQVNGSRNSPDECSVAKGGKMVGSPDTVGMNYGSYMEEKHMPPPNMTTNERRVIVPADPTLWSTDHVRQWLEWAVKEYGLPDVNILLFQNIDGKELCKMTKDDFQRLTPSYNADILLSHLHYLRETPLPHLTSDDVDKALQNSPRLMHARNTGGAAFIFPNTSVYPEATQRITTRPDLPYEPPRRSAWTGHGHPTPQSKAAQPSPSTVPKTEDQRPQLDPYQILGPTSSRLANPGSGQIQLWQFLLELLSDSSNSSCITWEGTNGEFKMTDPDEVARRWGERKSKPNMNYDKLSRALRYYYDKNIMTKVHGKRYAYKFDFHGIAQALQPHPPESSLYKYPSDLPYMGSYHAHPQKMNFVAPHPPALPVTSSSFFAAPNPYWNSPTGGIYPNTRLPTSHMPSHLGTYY
# Outline: as §1
# ELF1 = ELF1 (Homo sapiens, UniProt P32519 1-619)
# ELF1, sequence (P32519 whole entry): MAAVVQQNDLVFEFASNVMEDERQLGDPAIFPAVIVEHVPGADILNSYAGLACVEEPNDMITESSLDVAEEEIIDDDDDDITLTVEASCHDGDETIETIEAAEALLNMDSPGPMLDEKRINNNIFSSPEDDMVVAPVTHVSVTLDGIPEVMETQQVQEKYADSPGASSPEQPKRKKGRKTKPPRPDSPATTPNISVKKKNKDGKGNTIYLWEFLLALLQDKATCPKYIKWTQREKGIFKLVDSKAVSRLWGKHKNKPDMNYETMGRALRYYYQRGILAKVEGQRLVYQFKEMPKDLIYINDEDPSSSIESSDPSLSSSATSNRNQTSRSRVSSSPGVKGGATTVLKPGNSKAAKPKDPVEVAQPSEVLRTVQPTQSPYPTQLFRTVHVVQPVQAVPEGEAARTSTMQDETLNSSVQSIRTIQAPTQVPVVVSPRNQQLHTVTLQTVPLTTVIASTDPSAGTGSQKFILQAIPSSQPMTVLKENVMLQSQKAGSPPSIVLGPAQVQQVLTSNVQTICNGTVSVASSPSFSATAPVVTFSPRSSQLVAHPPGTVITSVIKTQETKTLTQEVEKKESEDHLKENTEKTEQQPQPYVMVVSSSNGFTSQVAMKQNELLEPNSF
# Outline: as §1
# EHF = biological target: T4, EHF (Homo sapiens, UniProt Q9NZC4 1-300)
# T4 sequence: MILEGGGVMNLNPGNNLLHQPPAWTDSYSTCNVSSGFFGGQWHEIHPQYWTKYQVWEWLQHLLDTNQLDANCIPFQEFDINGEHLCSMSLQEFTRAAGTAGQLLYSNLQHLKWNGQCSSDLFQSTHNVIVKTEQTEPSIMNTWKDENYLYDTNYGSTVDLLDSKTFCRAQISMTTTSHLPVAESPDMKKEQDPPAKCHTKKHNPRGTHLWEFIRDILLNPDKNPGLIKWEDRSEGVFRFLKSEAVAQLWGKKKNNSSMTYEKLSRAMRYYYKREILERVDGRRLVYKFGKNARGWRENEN
# Outline: as §1
# SPIB = SPIB (Homo sapiens, UniProt Q01892 1-262)
# SPIB, sequence (Q01892 whole entry): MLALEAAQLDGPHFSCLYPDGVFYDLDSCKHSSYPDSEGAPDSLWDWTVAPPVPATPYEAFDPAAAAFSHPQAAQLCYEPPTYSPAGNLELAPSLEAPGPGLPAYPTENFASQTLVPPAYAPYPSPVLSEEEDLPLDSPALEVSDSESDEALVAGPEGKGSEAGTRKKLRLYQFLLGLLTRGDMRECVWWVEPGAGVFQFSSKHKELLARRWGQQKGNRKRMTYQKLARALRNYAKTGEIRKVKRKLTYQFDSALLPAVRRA
# Outline: as §1
# ELK3 = biological target: T5, ELK3 (Homo sapiens, UniProt P41970 1-407)
# T5 sequence: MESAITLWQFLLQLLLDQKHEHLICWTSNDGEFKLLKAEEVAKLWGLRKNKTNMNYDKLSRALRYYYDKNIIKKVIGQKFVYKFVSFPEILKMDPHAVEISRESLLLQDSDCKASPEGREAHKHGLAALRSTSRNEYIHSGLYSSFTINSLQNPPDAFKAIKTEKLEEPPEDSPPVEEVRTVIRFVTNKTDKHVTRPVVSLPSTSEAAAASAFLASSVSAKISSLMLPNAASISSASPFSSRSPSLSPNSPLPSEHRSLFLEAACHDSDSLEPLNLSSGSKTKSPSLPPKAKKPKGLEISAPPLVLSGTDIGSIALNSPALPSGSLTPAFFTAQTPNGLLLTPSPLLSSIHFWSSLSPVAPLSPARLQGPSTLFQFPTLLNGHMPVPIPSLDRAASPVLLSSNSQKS
# Outline: as §1
# SPIC = biological target: T6, SPIC (Homo sapiens, UniProt Q8N5J4 1-248)
# T6 sequence: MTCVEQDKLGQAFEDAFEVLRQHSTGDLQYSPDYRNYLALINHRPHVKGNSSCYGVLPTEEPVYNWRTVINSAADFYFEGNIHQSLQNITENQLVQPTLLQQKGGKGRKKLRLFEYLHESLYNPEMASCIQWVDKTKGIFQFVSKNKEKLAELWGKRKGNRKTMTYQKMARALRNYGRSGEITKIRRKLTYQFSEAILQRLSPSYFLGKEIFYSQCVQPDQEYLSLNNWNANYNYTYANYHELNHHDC
# Outline: as §1
# ELF4 = ELF4 (Homo sapiens, UniProt Q99607 1-663)
# ELF4, sequence (Q99607 whole entry): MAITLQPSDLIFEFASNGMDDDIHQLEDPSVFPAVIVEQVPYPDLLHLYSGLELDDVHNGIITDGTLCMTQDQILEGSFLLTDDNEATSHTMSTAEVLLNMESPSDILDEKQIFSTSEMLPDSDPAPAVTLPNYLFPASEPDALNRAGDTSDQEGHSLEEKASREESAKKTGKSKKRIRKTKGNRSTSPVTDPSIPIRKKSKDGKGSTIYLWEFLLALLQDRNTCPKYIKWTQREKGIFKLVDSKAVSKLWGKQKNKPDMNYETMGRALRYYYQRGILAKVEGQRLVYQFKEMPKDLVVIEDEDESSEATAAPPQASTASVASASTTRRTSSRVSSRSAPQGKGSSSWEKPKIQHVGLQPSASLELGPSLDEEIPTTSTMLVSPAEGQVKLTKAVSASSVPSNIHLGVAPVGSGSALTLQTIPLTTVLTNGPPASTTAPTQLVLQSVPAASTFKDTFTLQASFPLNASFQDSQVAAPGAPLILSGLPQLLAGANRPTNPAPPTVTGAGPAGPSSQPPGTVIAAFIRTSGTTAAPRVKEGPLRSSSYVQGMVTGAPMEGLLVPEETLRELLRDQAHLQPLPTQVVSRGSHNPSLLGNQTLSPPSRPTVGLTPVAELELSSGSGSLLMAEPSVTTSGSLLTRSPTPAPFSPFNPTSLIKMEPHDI
# Outline: as §1
# ELK4 = biological target: T7, ELK4 (Homo sapiens, UniProt P28324-2 1-405)
# T7 sequence: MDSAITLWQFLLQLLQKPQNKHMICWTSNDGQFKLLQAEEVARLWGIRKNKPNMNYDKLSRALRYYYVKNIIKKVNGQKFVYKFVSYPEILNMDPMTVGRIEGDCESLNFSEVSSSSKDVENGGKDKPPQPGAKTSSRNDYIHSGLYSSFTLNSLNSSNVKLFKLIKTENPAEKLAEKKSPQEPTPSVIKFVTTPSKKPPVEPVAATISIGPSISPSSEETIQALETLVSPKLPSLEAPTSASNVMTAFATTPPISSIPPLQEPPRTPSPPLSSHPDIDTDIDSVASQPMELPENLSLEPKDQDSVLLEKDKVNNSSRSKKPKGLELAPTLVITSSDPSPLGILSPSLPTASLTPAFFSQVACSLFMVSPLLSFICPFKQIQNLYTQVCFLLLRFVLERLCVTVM
# Outline: as §1
# ETV1 = ETV1 (Homo sapiens, UniProt P50549 1-477)
# ETV1, sequence (P50549 whole entry): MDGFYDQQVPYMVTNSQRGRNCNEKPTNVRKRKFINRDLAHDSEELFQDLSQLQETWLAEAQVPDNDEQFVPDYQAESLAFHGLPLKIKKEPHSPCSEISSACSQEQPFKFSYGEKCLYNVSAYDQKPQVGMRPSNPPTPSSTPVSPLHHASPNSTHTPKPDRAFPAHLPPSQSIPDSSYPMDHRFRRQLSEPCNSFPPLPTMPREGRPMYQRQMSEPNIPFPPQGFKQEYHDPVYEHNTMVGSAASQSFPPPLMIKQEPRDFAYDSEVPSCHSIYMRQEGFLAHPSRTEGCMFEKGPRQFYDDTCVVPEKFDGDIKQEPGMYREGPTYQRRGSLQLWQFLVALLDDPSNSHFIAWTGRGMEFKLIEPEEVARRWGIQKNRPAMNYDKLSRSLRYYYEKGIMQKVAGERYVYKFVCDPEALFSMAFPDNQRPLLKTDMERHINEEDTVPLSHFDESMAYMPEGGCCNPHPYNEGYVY
# Outline: as §1
# ERF = biological target: T8, ERF (Homo sapiens, UniProt P50548 1-548)
# T8 sequence: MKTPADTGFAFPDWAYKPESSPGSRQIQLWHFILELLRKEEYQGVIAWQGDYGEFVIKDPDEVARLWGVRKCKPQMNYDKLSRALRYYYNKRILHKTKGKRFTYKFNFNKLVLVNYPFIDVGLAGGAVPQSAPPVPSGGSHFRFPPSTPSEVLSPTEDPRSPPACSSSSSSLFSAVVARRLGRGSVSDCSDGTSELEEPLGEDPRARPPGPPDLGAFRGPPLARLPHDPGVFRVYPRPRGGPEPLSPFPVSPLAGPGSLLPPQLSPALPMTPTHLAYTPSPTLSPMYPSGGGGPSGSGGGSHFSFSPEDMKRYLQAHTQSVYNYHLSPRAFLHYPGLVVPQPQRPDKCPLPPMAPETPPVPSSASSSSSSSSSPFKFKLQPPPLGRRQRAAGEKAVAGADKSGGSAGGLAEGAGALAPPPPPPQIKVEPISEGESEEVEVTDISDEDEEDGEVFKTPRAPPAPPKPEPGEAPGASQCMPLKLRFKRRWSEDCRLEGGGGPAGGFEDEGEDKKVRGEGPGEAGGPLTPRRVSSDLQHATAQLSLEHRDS
# Outline: as §1
# ETV3L = biological target: T9, ETV3L (Homo sapiens, UniProt Q6ZN32 1-361)
# T9 sequence: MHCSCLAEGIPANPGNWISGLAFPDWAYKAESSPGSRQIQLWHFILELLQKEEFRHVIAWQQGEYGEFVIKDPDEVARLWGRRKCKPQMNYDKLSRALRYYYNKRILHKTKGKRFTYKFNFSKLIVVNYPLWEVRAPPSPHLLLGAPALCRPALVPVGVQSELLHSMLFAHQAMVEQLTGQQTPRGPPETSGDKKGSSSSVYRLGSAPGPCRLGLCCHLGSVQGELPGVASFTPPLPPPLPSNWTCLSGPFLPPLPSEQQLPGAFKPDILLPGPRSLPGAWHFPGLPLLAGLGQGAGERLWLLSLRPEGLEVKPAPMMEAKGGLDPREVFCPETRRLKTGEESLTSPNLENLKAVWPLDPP
# Outline: as §1
# ETS2 = biological target: T10, ETS2 (Homo sapiens, UniProt P15036 1-469)
# T10 sequence: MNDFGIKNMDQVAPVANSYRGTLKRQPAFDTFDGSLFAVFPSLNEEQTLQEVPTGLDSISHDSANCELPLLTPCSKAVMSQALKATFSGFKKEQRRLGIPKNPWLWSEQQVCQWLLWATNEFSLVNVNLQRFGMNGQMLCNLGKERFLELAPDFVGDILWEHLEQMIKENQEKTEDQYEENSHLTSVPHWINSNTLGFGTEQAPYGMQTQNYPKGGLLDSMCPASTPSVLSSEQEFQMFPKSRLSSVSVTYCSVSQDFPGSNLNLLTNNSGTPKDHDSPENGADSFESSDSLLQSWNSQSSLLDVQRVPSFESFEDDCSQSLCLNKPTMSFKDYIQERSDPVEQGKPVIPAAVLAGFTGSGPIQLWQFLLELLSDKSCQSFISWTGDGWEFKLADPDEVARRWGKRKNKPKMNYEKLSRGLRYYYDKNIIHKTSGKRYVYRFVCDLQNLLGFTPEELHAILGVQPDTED
# Outline: as §1
# SPDEF = biological target: T11, SPDEF (Homo sapiens, UniProt O95238 1-335)
# T11 sequence: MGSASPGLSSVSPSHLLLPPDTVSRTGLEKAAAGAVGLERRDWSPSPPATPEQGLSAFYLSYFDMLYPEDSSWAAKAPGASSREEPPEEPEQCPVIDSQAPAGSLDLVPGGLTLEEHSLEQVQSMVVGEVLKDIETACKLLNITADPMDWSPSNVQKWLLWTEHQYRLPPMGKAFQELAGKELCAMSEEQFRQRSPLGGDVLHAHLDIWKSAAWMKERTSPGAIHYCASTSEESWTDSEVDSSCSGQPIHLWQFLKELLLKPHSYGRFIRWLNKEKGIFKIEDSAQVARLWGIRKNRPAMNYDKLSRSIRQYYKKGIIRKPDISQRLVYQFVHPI
# Outline: as §1
# ETV7 = biological target: T12, ETV7 (Homo sapiens, UniProt Q9Y603 1-341)
# T12 sequence: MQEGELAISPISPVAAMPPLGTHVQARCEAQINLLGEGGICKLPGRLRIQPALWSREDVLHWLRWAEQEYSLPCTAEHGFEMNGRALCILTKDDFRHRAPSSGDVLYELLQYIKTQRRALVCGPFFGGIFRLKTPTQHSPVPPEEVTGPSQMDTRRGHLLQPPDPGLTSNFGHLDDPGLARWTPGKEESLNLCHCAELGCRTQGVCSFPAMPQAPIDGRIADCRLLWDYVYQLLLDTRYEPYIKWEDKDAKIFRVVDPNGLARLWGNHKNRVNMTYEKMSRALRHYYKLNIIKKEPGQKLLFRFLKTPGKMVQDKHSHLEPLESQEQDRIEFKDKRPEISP
# Outline: as §1
# ETV6 = ETV6 (Homo sapiens, UniProt P41212 1-452)
# ETV6, sequence (P41212 whole entry): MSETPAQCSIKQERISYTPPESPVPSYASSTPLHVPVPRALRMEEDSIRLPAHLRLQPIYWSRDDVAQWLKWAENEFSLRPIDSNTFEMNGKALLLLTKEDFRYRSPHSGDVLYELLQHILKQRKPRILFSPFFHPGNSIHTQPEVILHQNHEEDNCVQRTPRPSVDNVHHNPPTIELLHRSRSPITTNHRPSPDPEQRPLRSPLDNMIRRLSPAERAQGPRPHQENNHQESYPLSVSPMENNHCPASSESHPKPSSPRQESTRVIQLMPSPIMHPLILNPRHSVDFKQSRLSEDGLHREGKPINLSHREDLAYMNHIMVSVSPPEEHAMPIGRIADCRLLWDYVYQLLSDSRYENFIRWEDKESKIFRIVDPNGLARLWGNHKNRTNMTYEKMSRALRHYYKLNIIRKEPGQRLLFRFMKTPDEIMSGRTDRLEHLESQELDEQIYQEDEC
# Outline: as §1
sequence,measurement,setting,value
CGTCTG,binding signal,ELK1,"1.06 fold enrichment (6-mer frequency, TF over GST control)"
same,binding signal,GABPA,"1.06 fold enrichment (6-mer frequency, TF over GST control)"
same,binding signal,ERG,"1.11 fold enrichment (6-mer frequency, TF over GST control)"
same,binding signal,ELF1,"1.11 fold enrichment (6-mer frequency, TF over GST control)"
same,binding signal,EHF,"1.07 fold enrichment (6-mer frequency, TF over GST control)"
same,binding signal,SPIB,"1.18 fold enrichment (6-mer frequency, TF over GST control)"
same,binding signal,ELK3,"1.05 fold enrichment (6-mer frequency, TF over GST control)"
same,binding signal,SPIC,"1.17 fold enrichment (6-mer frequency, TF over GST control)"
same,binding signal,ELF4,"1.05 fold enrichment (6-mer frequency, TF over GST control)"
same,binding signal,ELK4,"1.08 fold enrichment (6-mer frequency, TF over GST control)"
same,binding signal,ETV1,"1.12 fold enrichment (6-mer frequency, TF over GST control)"
same,binding signal,ERF,"1.11 fold enrichment (6-mer frequency, TF over GST control)"
same,binding signal,ETV3L,"1.14 fold enrichment (6-mer frequency, TF over GST control)"
same,binding signal,ETS2,"1.08 fold enrichment (6-mer frequency, TF over GST control)"
same,binding signal,SPDEF,"1.05 fold enrichment (6-mer frequency, TF over GST control)"
same,binding signal,ETV7,"1.02 fold enrichment (6-mer frequency, TF over GST control)"
same,binding signal,ETV6,"1.01 fold enrichment (6-mer frequency, TF over GST control)"
